This is a sample that favours compounds with a hit; in the whole collection about 7.9% have one here.
KB-V1 MDR tox – qHTS assay for MDR1-selective chemotherapeutics: Primary screen using the drug-selected MDR subline cells KB-V1. KB-V1 MDR cells viability, CellTiter-Glo, 72 h. Potency, µM (titrated, usually from 46.1 µM), most hits filed as cytotoxic. 400,000 compounds, 3.4% hits. AID 1347076, 2019; also: % is scaled to controls: 0 for no effect and ±100 for the full control effect; nearly all actives have a fitted effect of over 60% in size
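Cytotoxicity via CellTiter-Glo luminescence after 72 h compound exposure at 37 degrees C. Cells: drug-selected KB-V1 line, DMEM phenol-red free plus 10% FBS. Compounds tested at multiple concentrations; normalized data fitted to concentration-effect curves.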
MCF10A rereplic – A quantitative high throughput screen for small molecules that induce DNA re-replication in MCF 10a normal breast cells. 350,000 compounds, 2.9% hits. Potency, µM (titrated, usually from 46.1 µM), for the others: top-dose activity, positive = re-replication, most hits filed as activators. MCF 10A DNA re-replication, Hoechst nuclear intensity, 48 h; also: % of control where 0% means no effect; nearly all actives have a fitted effect of over 50% in size
SW480 rereplic – A quantitative high throughput screen for small molecules that induce DNA re-replication in SW480 colon adenocarcinoma cells; SW480 DNA re-replication, Hoechst DNA content imaging, 48 h; Potency, µM (highest dose often 46.1 µM), without a hit: at the highest dose re-replication activation, usual class: activators; 340,000 compounds, 1.8% hits; AID 624297, 2012; also: % of control where 0% means no effect; nearly all actives have a fitted effect of over 55% in size
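Readout is total intensity of Hoechst-stained nuclei, excited at 405 nm and collected at 500-530 nm. Compound treatment lasted 48 hr at 37 C in 5% CO2 before staining.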
KB-3-1 tox – qHTS assay for MDR1-selective chemotherapeutics: Primary screen using the parental adenocarcinoma cell KB-3-1; KB-3-1 viability, CellTiter-Glo ATP luminescence, 72 h; Potency, µM (doses to about 46.1 µM), usual class: cytotoxic; 400,000 compounds, 1.4% hits; also: % is scaled to controls: 0 for no effect and ±100 for the full control effect; nearly all actives have a fitted effect of over 60% in size
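72 h, 37 °C compound treatment of KB-3-1 parental cells; CellTiter-Glo added, 10 min, luminescence read. Data corrected against DMSO-only plates and normalized before curve fitting.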
HT1080 IDH1KD tx – qHTS for induction of synthetic lethality in tumor cells producing 2HG: qHTS for the HT-1080-IDH1KD cell line; HT-1080 IDH1 knockdown viability, ATP luminescence, 48 h; Potency, µM (top dose mostly 46.1 µM), for inactives: at the highest dose activity, negative = toxicity, hits mostly cytotoxic; 360,000 compounds, 2% hits;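 also: 0% = DMSO wells and -100% = cell-free medium wells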
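After a 2 h attachment period, IDH1KD HT-1080 cells took pin-transferred compound for 48 h at 37 °C; ATP-based luminescence after 10 min room-temperature reagent incubation reported viability.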
HT1080NT lethal – qHTS for induction of synthetic lethality in tumor cells producing 2HG: qHTS for the HT-1080-NT fibrosarcoma cell line. HT-1080-NT fibrosarcoma viability, CellTiter-Glo ATP luminescence, 48 h. Potency, µM (titrated, usually from 46.1 µM), inactives show at the top dose activity, negative = less viability, hits mostly cytotoxic. 360,000 compounds, 1.6% hits. AID 686970, 2013;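 also: NT is the 2HG producing partner of a matched IDH1 knockdown line; 0% = DMSO-treated cells and -100% = media-only wells without cells; nearly all actives have a fitted effect of over 55% in size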
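Read-out is CellTiter-Glo luminescence after 10 minutes at room temperature, following 48 hours' compound treatment of HT-1080-NT cells (750 cells/well, RPMI, 5% FBS, 37 degrees C).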
Starred values were filed as active, the others as inactive; i = inactive; ? = inconclusive; . = not tested or not shown; ! = not confirmed by another sample; [ ] = remark or other dose. Calls follow the shape of the dose curve; as a rule, active = well fitted curve in the direction sought with a large enough effect; inconclusive = small, poorly fitted or top-dose-only effect, or another doubt; inactive = no such curve, though single readings can be large; an effect the other way counts as inactive or inconclusive. Potency is read from the fitted curve at half-maximal effect.

SMILES	KB-V1 MDR tox	MCF10A rereplic	SW480 rereplic	KB-3-1 tox	HT1080 IDH1KD tx	HT1080NT lethal
Cc1cc(NCCN2CCOCC2)n2nc(C)c(-c3ccccc3)c2n1	i	-1.1%	-7.7%	i	-3.9%[9.24 µM]	-6.8%
O=[N+]([O-])c1cc(C(F)(F)F)ccc1NCCOc1ccccc1	i	-4.5%	17.6%	i	-2.1%	-4.4%
COc1ccc(C)cc1NC(=O)c1cnc2scc(C)n2c1=O	i	23.1µM*	?	i	-2.2%	3.2%
OC1CCCN(CC(O)COC(c2ccc(F)cc2)c2ccc(F)cc2)C1 (centres undefined)	i	3.3%	0.9%	i	-18.4%	?
CCCCCCn1cc(C(=O)O)c(=O)c2cc(F)c(N3CCN(C(=O)OCC)CC3)cc21	2.06µM*	-0.2%	-3.7%	i	8.4%	8.9%
CC(C)c1ccc(/C=N/NC(=O)c2cccc(Cl)c2)cc1	8.2µM*	5.8µM*	?	13µM*	20.6µM*	23.1µM*
COC(=O)C1=C(C)NC(=O)CC1c1ccccc1F (centres undefined)	i	5.8µM*	?	i	5.3%[9.24 µM]	-0.7%
COc1ccc(/C=N/n2c(SC)nnc2-c2ccccc2)c(OC)c1OC	5.17µM*	14.6µM*	5.8µM*	?	?	-16.4%
CCC1C/C(=C\c2cccnc2)C(=O)/C(=C/c2cccnc2)C1 (centres undefined)	?	?	.	3.66µM*	?	?
COCCCn1c(SCc2ccccc2)nc2cc(OC)c(OC)cc2c1=N	?	14.0%	-6.8%	?	-28.7%	-29.2%
Cn1cnnc1SCC(=O)Nc1cc(C(=O)O)cc(C(=O)O)c1	i	.	.	i	.	.
O=C(NCCCN1CCCCC1)c1sc2ncccc2c1-n1cccc1	i	.	.	i	.	.
O=C(CSc1n[nH]c(-c2ccccc2Cl)n1)N1CCN(c2ccccc2F)CC1	i	.	.	i	.	.
COc1ccc(-n2ncc3c(N4CCN(Cc5ccccc5)CC4)ncnc32)cc1	13µM*	20.6µM*	?	?	?	14.6µM*
CCOc1cc(CNC(=O)C2COc3ccccc3C2)cc(OCC)c1OCC (centres undefined)	i	.	.	i	.	.
Cc1ccc(CNC(=O)C2CCC(CNS(=O)(=O)c3ccc4c(c3)CCCC(=O)N4)CC2)cc1 (centres undefined)	i	.	.	i	.	.
COC(=O)[C@@]1(Cc2ccc(F)cc2)[C@H]2c3cc(C(=O)N4CCCC4)n(Cc4ccc(C(F)(F)F)nc4)c3C[C@H]2CN1C(=O)c1ccccc1	i	86.9%	16.4µM*	?	-10.2%	-12.4%
O=C(/C=C/c1ccco1)Nc1ccc2nn(-c3ccccc3)nc2c1	i	7.31µM*	2.7%	i	9.7%	15.2%
COc1cc2ccccc2cc1C(=O)OCC(=O)Nc1ccc(Br)cc1	i	.	.	i	.	.
O=C(NCc1cccnc1)C1CC(c2ccc(Cl)c(Cl)c2)=NO1 (centres undefined)	?	9.2µM*	13.8%	?	-29.6%	-23.8%
NCCCN(Cc1ccc(Cl)c(Cl)c1)c1ccc(Br)cn1	.	.	.	.	11.2µM*	?
C=CC(=O)N1C/C(=C/c2ccccc2)C(=O)/C(=C\c2ccccc2)C1	?	19.3%	?	4.11µM*	4.11µM*	-1.6%
CN(c1ccccc1)S(=O)(=O)c1cc(C(=O)OCC(=O)c2c(N)n(C)c(=O)n(C)c2=O)ccc1Cl	16.4µM*	3.4%	-5.9%	i	-1.0%	-7.7%
COc1ccc(NC(=O)COCc2cc(-c3ccc4c(c3)OCO4)on2)cc1	i	.	.	i	.	.
O=S(=O)(Nc1cccc(-c2ccc(N3CCCC3)nn2)c1)c1ccccc1C(F)(F)F	i	.	.	i	.	.
SMILES	KB-V1 MDR tox	MCF10A rereplic	SW480 rereplic	KB-3-1 tox	HT1080 IDH1KD tx	HT1080NT lethal
CC(=O)N1CCN(C(=O)c2cccc(S(=O)(=O)N3CCN(c4ccccc4)CC3)c2)CC1	i	2.7%	-2.9%	i	-3.6%	6.7%
CCCn1nc(NC(=O)c2cccs2)c2cc3ccc(C)cc3nc21	i	?	14.6µM*	i	-3.4%	-14.7%
Cc1cccn2c(=O)c3cc(C(=O)NCc4ccco4)c(=N)n(C4CCCC4)c3nc12	i	2.06µM*	1.84µM*	i	9.5%	15.5%
CN(C)c1cc[n+](CC(=O)c2ccc(-c3ccccc3)cc2)cc1	i	9.6%	4.0%	?	16.4µM*	8.2µM*
CC1=CC2=NC(=O)/C(=C/c3cccn3Cc3ccccc3)C(=N)N2O1	?	0.2%	-62.4%	i	?	?
CCOc1ccccc1OCCNC1CCCC1	i	?	23.1µM*	i	6.4%	0.1%
O=C(COC(=O)c1ccc(F)cc1F)Nc1ccc(S(=O)(=O)N2CCOCC2)cc1	i	.	.	i	2.0%	0.6%
COc1ccccc1NC(=O)COc1ccc(-c2nn(C)c(=O)c3ccccc23)cc1	18.4µM*!	15.2%	0.1%	?	-26.0%	-28.3%
CCSc1ccccc1C(=O)N1CCN(Cc2ccc3c(c2)OCO3)CC1	18.4µM*	1.8%	0.8%	i	-0.5%	8.4%
CC(=NNc1nc2ccccc2s1)c1ccncn1	?	7.31µM*	?	7.31µM*	?	?
CCOC(=O)c1c(C)[nH]c(C(=O)NNC(=O)c2ccccc2F)c1C	i	0.0%	2.1%	i	21.6%	12.5%
Cn1nc(C(F)(F)F)c(C(=O)Nc2ccc(F)cc2F)c1Cl	i	6.1%	-9.2%	i	5.2%	9.8%
COc1ccc(Cn2c(SCc3ccc(C(=O)NCc4ccc(C)cc4)cc3)nc3cccnc32)cc1	i	.	.	i	.	.
CSCCC(C(=O)Nc1c(C)cccc1C)N(Cc1ccccc1)Cc1ccccc1 (centres undefined)	?	.	.	i	?	?
Cc1ccc2c(c1)-c1c(cnc3cc(-c4ccc(Cl)cc4)nn13)CO2	?	.	.	i	.	.
CSc1ccc(/C=C/c2nc3ccccc3n2S(=O)(=O)c2cccc(Cl)c2)cc1	i	.	.	14.6µM*	.	.
